Assay [1] is described as follows: NCI Yeast Anticancer Drug Screen. Data for the rad50 strain (AID 155).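 Also: 0% = growth of vehicle-only cultures of the same strain.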 The conditions noted are these: S. cerevisiae rad50 strain growth inhibition; at 50.0 µM; active compounds read high. In short, it runs like this:
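Growth of the mutant yeast was measured after compound exposure and referenced to vehicle-treated cultures.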

Assay [2] is described as follows: NCI Yeast Anticancer Drug Screen. Data for the mec2-1 strain (AID 157). The conditions noted are these: S. cerevisiae mec2-1 strain, at 50.0 µM, active compounds read high. The essentials: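 Compounds were applied to mec2-1 yeast cells. Their growth was then compared with that of vehicle-treated cultures to give growth inhibition.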
The nature of assay [3]: NCI Yeast Anticancer Drug Screen. Data for the sgs1 mgt1 strain (AID 161).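 Also: 0% = growth of cultures given vehicle only.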 As to conditions: S. cerevisiae sgs1 mgt1 strain, at 50.0 µM, active compounds read high. In short, it runs like this: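 Yeast cells carrying a defined DNA-repair defect were exposed to test compounds. Growth inhibition was measured relative to vehicle-treated controls.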
A short description of assay [4]: NCI Yeast Anticancer Drug Screen. Data for the cln2 rad14 strain (AID 165).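 Also: 0% = growth equal to vehicle treated cultures.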 As to conditions: S. cerevisiae cln2 rad14 strain, at 50.0 µM, active compounds read high. In short, it runs like this: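 Strain: cln2 rad14 yeast, altered in cell cycle control and DNA damage repair. Read-out: growth inhibition vs vehicle.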
The nature of assay [5]: NCI Yeast Anticancer Drug Screen. Data for the bub3 strain (AID 167). The conditions noted are these: S. cerevisiae bub3 mutant strain, at 50.0 µM, active compounds read high. In short, it runs like this: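 Whole-cell yeast assay. The mutant strain was incubated with compounds, and growth inhibition was determined by comparison with vehicle-treated cells.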
The nature of assay [6]: NCI Yeast Anticancer Drug Screen. Data for the mlh1 rad18 strain (AID 175). As to conditions: S. cerevisiae mlh1 rad18 strain growth inhibition; at 50.0 µM; active compounds read high. The essentials:
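A repair-deficient yeast strain is exposed to test compound, and growth is scored relative to vehicle-treated controls.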

Compounds without any hit were thinned out: in the full panel of roughly 79,000, 15% have a hit. A number with no mark means an inactive call. The source made the active and inactive calls. Rule as the data show it: active = growth inhibition above about 70%; inactive = the rest.

On to `Cc1cc(C)n(/C(N)=N/[N+](=O)[O-])n1`, for which the growth inhibition in assay [1] was -15.3%; in assay [2], -18.9%; in assay [3], 3.6%; in assay [4], 12.6%; in assay [5], 21.6%.
In the case of `Cc1ccc(NC(=O)N(C)N=O)cc1`, the growth inhibition in assay [1] was -3.5%; in assay [2] it was 5.5%; in assay [3] it was -4.3%; in assay [4], -11.3%; in assay [5] it was -6.05%.
On to `Clc1cccc2nncc(N3CC3)c12`, for which the growth inhibition was 2% in assay [1]; 23.6% in assay [2]; -17.2% in assay [3]; -6.2% in assay [4]; -9.05% in assay [5].
As for `CCOc1ccc(/C=C/c2cc(OC)c(OC)c(OC)c2)cc1`, the growth inhibition in assay [1] is -27.9%; in assay [2], -21.7%; in assay [3], -23.8%; in assay [4], -10.3%; in assay [5], -8.6%.
For `O=[N+]([O-])c1ccc(P2(=O)Nc3ccccc3N2)cc1`, in that order: -21.9%, -12.7%, -8.6%, -46.8% and 0.25%.
For `O=C(c1ccccc1)N1CC(Cl)CN(C(=O)c2ccccc2)CC(Cl)C1` (configuration not stated), in that order: 21.4%, 26%, 37.8%, 14.8% and 16.3%.
For `CCC[CH2][Sn]([Cl])([Cl])[CH2]CCC.c1ccncc1`, in that order: 95.5% (active), 97.5% (active), 98.2% (active), 98.3% (active) and 98.2% (active).
As for `N#Cc1ccc(/C=C/C(=O)O)cc1`, the growth inhibition was 17.2% in assay [1]; -10.4% in assay [2]; -9.15% in assay [3]; -60.2% in assay [4]; -9.9% in assay [5].
For `CC(C)COC(=O)Cc1ccccc1`, in that order: 23.2%, 12.6%, 13.7%, -30.1% and -0.55%.
For `[C-]#[O+].[C-]#[O+].[C-]#[O+].[Cr].c1ccc(P(CC[PH+](CC[PH+](CC[PH+](c2ccccc2)c2ccccc2)c2ccccc2)c2ccccc2)c2ccccc2)cc1` (configuration not stated), in that order: 36.3%, 13.6%, 41.5%, 18.6% and 33.8%.
For `CC(=O)Nc1ccc2c(c1)C(=O)c1cc(NC(C)=O)ccc1-2` the same measures were 24.4%, -10.1%, -13.6%, 1.55% and -2.75%.
As for `CCCCC[As](=O)(O)O`, the growth inhibition is 12.2% in assay [1]; -6.4% in assay [2]; 1.2% in assay [3]; -5.6% in assay [4]; 4.3% in assay [5].
As for `O=[N+]([O-])c1ccc(SN2C3CCCCC32)c([N+](=O)[O-])c1` (configuration not stated), the growth inhibition in assay [1] is 3.85%; in assay [2], 11.7%; in assay [3] it was 6.1%; in assay [4], 7.85%; in assay [5], 11.8%.
As to `COc1cc(C2c3cc4c(cc3[C@@H](OC)[C@H]3COC(=O)C23)OCO4)cc(OC)c1O` (some centres not stated), the growth inhibition in assay [1] was 89.5% (active); in assay [2], 90% (active); in assay [3] it was 86.4% (active); in assay [4], 85.1% (active); in assay [5], 89.3% (active).
Consider `CCCOC(C(=O)OC1CCC2CCC1N2C)(c1ccccc1)c1ccccc1` (configuration not stated), for which the growth inhibition was 5.4% in assay [1]; -0.5% in assay [2]; 17.8% in assay [3]; 13.8% in assay [4]; 28.8% in assay [5].
Consider `N.N.N.N.N.NC(=O)c1nn[n-]n1.[Cl-].[Co+3]`, for which the growth inhibition is -27.2% in assay [1]; -3% in assay [2]; -9.45% in assay [3]; 0% in assay [4]; -27.3% in assay [5]; -17.1% in assay [6].
As for `O=C1OC(Br)c2ccccc21` (configuration not stated), the growth inhibition is -11.4% in assay [1]; -27.7% in assay [2]; -8% in assay [3]; 7% in assay [4]; -20.1% in assay [5].
For `CCCCC(=O)c1cc(OC)cc(OC)c1`, in that order: 8.35%, -12.3%, -34.1%, -54% and 22.4%.
Regarding `Cc1ccc([NH-])c([NH-])c1.[Cl][Pt+2][Cl]`, the growth inhibition in assay [1] is 22.1%; in assay [2], 0.25%; in assay [3] it was 30.4%; in assay [4] it was 12.3%; in assay [5], -2.85%; in assay [6], 13.7%.
In the case of `CCCCCCC(Cn1ccnc1)c1ccc(Br)cc1` (configuration not stated), the growth inhibition in assay [1] is 98.2% (active); in assay [2], 98.8% (active); in assay [3] it was 95.8% (active); in assay [4] it was 98.3% (active); in assay [5] it was 99.5% (active).
As for `Cc1ccc(P(=O)(O)O)cc1`, the growth inhibition was -10.9% in assay [1]; -15.9% in assay [2]; 12.1% in assay [3]; 2.6% in assay [4]; -2.2% in assay [5].
Take `COc1ccc([Se]c2ccc(OC)cc2OC)c(OC)c1`: the growth inhibition was -19.1% in assay [1]; -39% in assay [2]; 2.8% in assay [3]; -18.3% in assay [4]; 8.5% in assay [5].
`O=C1CCCN1CC#CCN1CCCC1`: the growth inhibition in assay [1] was -13.8%; in assay [2], -20.9%; in assay [3] it was 16.9%; in assay [4] it was 3.3%; in assay [5], 8.55%.
